Laboratory results as given in PubChem BioAssay AID1159580 (chemical genetic matrix, 2015).
Where “and” joins values, the source holds several entries; their conditions need not be identical. Identical values can stand only once. Out of some 5,500 compounds screened, about 2,000 (36%) were called active. Not shown: some 18% with an inconclusive outcome. Rule as the data show it: active = normalized growth mostly below about 0.91 (no sharp cut-off); inconclusive = no clear call, values can overlap the other calls; inactive = mostly above about 0.92. The list shows a part of the results.

Assay: chemical genetic growth profiling, strain panel (AID 1159580);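 also: tested at 20 µM; growth read once vehicle control cultures reached saturation at 30 °C; 1 = growth at the plate median or of vehicle wells; lower values mean less growth of the strain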
Conditions: S. cerevisiae deletion strains, growth OD

**Q.** Which normalized growth (locus YAL013W, strain DEP1, stronger effect = lower value) does the source give for `CCCCOC(=O)c1ccc(N)cc1` here?
**A.** The normalized growth was 0.974 (inactive).

**Q.** And the normalized growth (locus YAL021C, strain ccr4, stronger effect = lower value)?
**A.** The normalized growth was 0.909 (inactive).

**Q.** What about the normalized growth (locus YAL026C, strain drs2, stronger effect = lower value) of the same compound?
**A.** Its normalized growth is 0.603 (active).

**Q.** And the normalized growth (locus YAL030W, strain snc1, stronger effect = lower value)?
**A.** The normalized growth was 0.908 (active).

**Q.** What about the normalized growth (locus YBL061C, strain skt5, stronger effect = lower value) of the same compound?
**A.** Its normalized growth is 0.71 (active).

**Q.** What about the normalized growth (locus YBR009C, strain hhf1, stronger effect = lower value) of the same compound?
**A.** The normalized growth was 0.849 (active).

**Q.** And the normalized growth (locus YBR021W, strain FUR4, stronger effect = lower value)?
**A.** The normalized growth was 0.948 (inactive).

**Q.** And the normalized growth (locus YBR023C, strain chs3, stronger effect = lower value)?
**A.** Its normalized growth is 0.729 (active).

**Q.** And the normalized growth (locus YBR171W, strain sec66, stronger effect = lower value)?
**A.** The normalized growth was 0.884 (active).

**Q.** What about the normalized growth (locus YBR229C, strain ROT2, stronger effect = lower value) of the same compound?
**A.** The normalized growth was 0.993 (inactive).

**Q.** What about the normalized growth (locus YBR231C, strain swc5, stronger effect = lower value) of the same compound?
**A.** The normalized growth was 0.821 (active).

**Q.** What about the normalized growth (locus YBR279W, strain paf1, stronger effect = lower value) of the same compound?
**A.** The normalized growth was 0.897 (active).

**Q.** What about the normalized growth (locus YCL011C, strain gbp2, stronger effect = lower value) of the same compound?
**A.** The normalized growth was 0.891 (active).

**Q.** What about the normalized growth (locus YCL016C, strain dcc1, stronger effect = lower value) of the same compound?
**A.** The normalized growth was 0.86 (active).

**Q.** And the normalized growth (locus YCL029C, strain bik1, stronger effect = lower value)?
**A.** The normalized growth was 0.948 (inactive).

**Q.** And the normalized growth (locus YCL069W, strain vba3, stronger effect = lower value)?
**A.** The normalized growth was 0.886 (active).

**Q.** What about the normalized growth (locus YCR088W, strain abp1, stronger effect = lower value) of the same compound?
**A.** Its normalized growth is 0.862 (active).

**Q.** And the normalized growth (locus YDL005C, strain med2, stronger effect = lower value)?
**A.** The normalized growth was 0.949 (inactive).

**Q.** What about the normalized growth (locus YDL035C, strain GPR1, stronger effect = lower value) of the same compound?
**A.** The normalized growth was 0.951 (inactive).

**Q.** And the normalized growth (locus YDL040C, strain nat1, stronger effect = lower value)?
**A.** The normalized growth was 0.932 (active).

**Q.** And the normalized growth (locus YDL074C, strain BRE1, stronger effect = lower value)?
**A.** The normalized growth was 0.869 (inactive).

**Q.** And the normalized growth (locus YDL101C, strain DUN1, stronger effect = lower value)?
**A.** Its normalized growth is 0.975 (inactive).

**Q.** And the normalized growth (locus YDL134C, strain PPH21, stronger effect = lower value)?
**A.** Its normalized growth is 0.969 (inactive).

**Q.** And the normalized growth (locus YDL185W, strain tfp1, stronger effect = lower value)?
**A.** The normalized growth was 0.959 (inactive).

**Q.** What about the normalized growth (locus YDL192W, strain arf1, stronger effect = lower value) of the same compound?
**A.** Its normalized growth is 0.886 (active).

**Q.** What about the normalized growth (locus YDR001C, strain nth1, stronger effect = lower value) of the same compound?
**A.** Its normalized growth is 0.904 (active).

**Q.** And the normalized growth (locus YDR069C, strain doa4, stronger effect = lower value)?
**A.** Its normalized growth is 0.916 (inactive).

**Q.** What about the normalized growth (locus YDR101C, strain arx1, stronger effect = lower value) of the same compound?
**A.** The normalized growth was 0.898 (active).

**Q.** What about the normalized growth (locus YDR137W, strain rgp1, stronger effect = lower value) of the same compound?
**A.** The normalized growth was 0.453 (active).

**Q.** And the normalized growth (locus YDR150W, strain NUM1, stronger effect = lower value)?
**A.** Its normalized growth is 0.988 (inactive).

**Q.** And the normalized growth (locus YDR159W, strain sac3, stronger effect = lower value)?
**A.** The normalized growth was 0.751 (active).

**Q.** What about the normalized growth (locus YDR162C, strain NBP2, stronger effect = lower value) of the same compound?
**A.** Its normalized growth is 0.801 (active).

**Q.** What about the normalized growth (locus YDR195W, strain ref2) of the same compound?
**A.** The normalized growth was 1.14 (inactive).

**Q.** And the normalized growth (locus YDR297W, strain sur2, stronger effect = lower value)?
**A.** The normalized growth was 0.92 (active).

**Q.** What about the normalized growth (locus YDR318W, strain mcm21, stronger effect = lower value) of the same compound?
**A.** Its normalized growth is 0.897 (active).

**Q.** And the normalized growth (locus YDR334W, strain swr1, stronger effect = lower value)?
**A.** The normalized growth was 0.914 (inactive).

**Q.** What about the normalized growth (locus YDR335W, strain msn5, stronger effect = lower value) of the same compound?
**A.** The normalized growth was 0.858 (active).

**Q.** And the normalized growth (locus YDR388W, stronger effect = lower value)?
**A.** The normalized growth was 0.911 (active).

**Q.** And the normalized growth (locus YDR392W, strain spt3, stronger effect = lower value)?
**A.** The normalized growth was 0.484 (active).

**Q.** What about the normalized growth (locus YDR502C, strain sam2, stronger effect = lower value) of the same compound?
**A.** Its normalized growth is 0.911 (active).

**Q.** What about the normalized growth (locus YEL003W, strain gim4, stronger effect = lower value) of the same compound?
**A.** Its normalized growth is 0.888 (active).

**Q.** What about the normalized growth (locus YEL037C, strain rad23, stronger effect = lower value) of the same compound?
**A.** The normalized growth was 0.928 (inactive).

**Q.** What about the normalized growth (locus YEL061C, strain CIN8 (second series), stronger effect = lower value) of the same compound?
**A.** Its normalized growth is 0.895 (active).

**Q.** And the normalized growth (locus YEL061C, strain CIN8, stronger effect = lower value)?
**A.** Its normalized growth is 0.974 (inactive).

**Q.** What about the normalized growth (locus YER015W, strain faa2, stronger effect = lower value) of the same compound?
**A.** The normalized growth was 0.864 (active).

**Q.** What about the normalized growth (locus YER016W, strain bim1, stronger effect = lower value) of the same compound?
**A.** The normalized growth was 0.877 (active).

**Q.** What about the normalized growth (locus YER110C, stronger effect = lower value) of the same compound?
**A.** Its normalized growth is 0.922 (inactive).

**Q.** And the normalized growth (locus YER111C, strain swi4, stronger effect = lower value)?
**A.** The normalized growth was 0.896 (active).

**Q.** What about the normalized growth (locus YER155C, strain BEM2 (second series), stronger effect = lower value) of the same compound?
**A.** The normalized growth was 0.203 (active).

**Q.** And the normalized growth (locus YER155C, strain BEM2, stronger effect = lower value)?
**A.** Its normalized growth is 0.969 (inactive).

**Q.** What about the normalized growth (locus YER167W, strain BCK2, stronger effect = lower value) of the same compound?
**A.** Its normalized growth is 0.906 (inactive).

**Q.** What about the normalized growth (locus YFR010W, strain ubp6, stronger effect = lower value) of the same compound?
**A.** Its normalized growth is 0.924 (inactive).

**Q.** And the normalized growth (locus YGL078C, strain dbp3, stronger effect = lower value)?
**A.** Its normalized growth is 0.96 (inactive).

**Q.** And the normalized growth (locus YGL086W, strain mad1, stronger effect = lower value)?
**A.** The normalized growth was 0.927 (active).

**Q.** What about the normalized growth (locus YGL167C, strain pmr1, stronger effect = lower value) of the same compound?
**A.** The normalized growth was 0.927 (inactive).

**Q.** What about the normalized growth (locus YGL173C, strain kem1, stronger effect = lower value) of the same compound?
**A.** Its normalized growth is 0.876 (active).

**Q.** What about the normalized growth (locus YGL227W, strain vid30, stronger effect = lower value) of the same compound?
**A.** Its normalized growth is 0.893 (active).

**Q.** What about the normalized growth (locus YGL240W, strain doc1, stronger effect = lower value) of the same compound?
**A.** The normalized growth was 0.666 (active).

**Q.** What about the normalized growth (locus YGL248W, strain PDE1, stronger effect = lower value) of the same compound?
**A.** Its normalized growth is 0.996 (inactive).

**Q.** And the normalized growth (locus YGL253W, strain hxk2, stronger effect = lower value)?
**A.** Its normalized growth is 0.869 (active).

**Q.** And the normalized growth (locus YGR078C, strain PAC10, stronger effect = lower value)?
**A.** Its normalized growth is 0.89 (inactive).

**Q.** And the normalized growth (locus YGR135W, strain pre9, stronger effect = lower value)?
**A.** The normalized growth was 0.865 (active).

**Q.** What about the normalized growth (locus YGR229C, strain SMI1, stronger effect = lower value) of the same compound?
**A.** Its normalized growth is 0.608 (active).

**Q.** And the normalized growth (locus YGR252W, strain gcn5, stronger effect = lower value)?
**A.** Its normalized growth is 0.743 (active).

**Q.** What about the normalized growth (locus YHR013C, strain ard1, stronger effect = lower value) of the same compound?
**A.** Its normalized growth is 0.856 (inactive).

**Q.** What about the normalized growth (locus YHR027C, strain rpn1, stronger effect = lower value) of the same compound?
**A.** The normalized growth was 0.908 (active).

**Q.** What about the normalized growth (locus YHR030C, strain SLT2, stronger effect = lower value) of the same compound?
**A.** The normalized growth was 0.637 (active) and 0.942 (inactive).

**Q.** What about the normalized growth (locus YHR079C, strain IRE1 (second series), stronger effect = lower value) of the same compound?
**A.** The normalized growth was 0.935 (inactive).

**Q.** And the normalized growth (locus YHR079C, strain IRE1, stronger effect = lower value)?
**A.** The normalized growth was 0.993 (inactive).

**Q.** And the normalized growth (locus YHR094C, strain hxt1, stronger effect = lower value)?
**A.** Its normalized growth is 0.961 (inactive).

**Q.** And the normalized growth (locus YHR129C, strain ARP1, stronger effect = lower value)?
**A.** Its normalized growth is 0.984 (inactive).

**Q.** And the normalized growth (locus YHR142W, strain chs7, stronger effect = lower value)?
**A.** Its normalized growth is 0.495 (active).

**Q.** What about the normalized growth (locus YHR200W, strain rpn10, stronger effect = lower value) of the same compound?
**A.** The normalized growth was 0.933 (inactive).

**Q.** And the normalized growth (locus YIL066C, strain RNR3, stronger effect = lower value)?
**A.** The normalized growth was 0.925 (inactive).

**Q.** And the normalized growth (locus YIL073C, strain SPO22, stronger effect = lower value)?
**A.** Its normalized growth is 0.85 (inactive).

**Q.** What about the normalized growth (locus YIL125W, strain kgd1, stronger effect = lower value) of the same compound?
**A.** Its normalized growth is 0.967 (inactive).

**Q.** And the normalized growth (locus YIR030C, strain dcg1, stronger effect = lower value)?
**A.** The normalized growth was 0.946 (inactive).

**Q.** And the normalized growth (locus YJL092W, strain hpr5, stronger effect = lower value)?
**A.** The normalized growth was 0.872 (active).

**Q.** And the normalized growth (locus YJL095W, strain BCK1 (second series), stronger effect = lower value)?
**A.** The normalized growth was 0.278 (active).

**Q.** What about the normalized growth (locus YJL095W, strain BCK1, stronger effect = lower value) of the same compound?
**A.** The normalized growth was 0.511 (active) and 0.971 (inactive).

**Q.** And the normalized growth (locus YJL115W, strain asf1, stronger effect = lower value)?
**A.** Its normalized growth is 0.907 (inactive).

**Q.** What about the normalized growth (locus YJL129C, strain trk1, stronger effect = lower value) of the same compound?
**A.** Its normalized growth is 0.769 (active).

**Q.** And the normalized growth (locus YJL134W, strain LCB3, stronger effect = lower value)?
**A.** The normalized growth was 0.985 (inactive).

**Q.** What about the normalized growth (locus YJL154C, strain vps35, stronger effect = lower value) of the same compound?
**A.** Its normalized growth is 0.906 (active).

**Q.** And the normalized growth (locus YJL164C, strain tpk1, stronger effect = lower value)?
**A.** Its normalized growth is 0.871 (active).

**Q.** And the normalized growth (locus YJL166W, strain qcr8, stronger effect = lower value)?
**A.** Its normalized growth is 0.825 (active).

**Q.** And the normalized growth (locus YJL168C, strain set2, stronger effect = lower value)?
**A.** The normalized growth was 0.953 (inactive).

**Q.** And the normalized growth (locus YJL187C, strain SWE1 (second series), stronger effect = lower value)?
**A.** The normalized growth was 0.93 (inactive).

**Q.** And the normalized growth (locus YJL187C, strain SWE1, stronger effect = lower value)?
**A.** Its normalized growth is 0.919 (active).

**Q.** What about the normalized growth (locus YJR043C, strain POL32, stronger effect = lower value) of the same compound?
**A.** The normalized growth was 0.871 (inactive).

**Q.** What about the normalized growth (locus YJR066W, strain TOR1, stronger effect = lower value) of the same compound?
**A.** The normalized growth was 0.949 (inactive).
